Data as given in PubChem BioAssay (NCI).
Compounds without any hit were thinned out: in the full panel of roughly 83,000, 20% have a hit.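 Single-concentration screen, 48 h exposure, 96-well plates. Endpoint: percent growth. Below 10 = active.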

Experiments:
Assay in all cases: NCI-60 one-dose screen, 48 h (100 = growth as untreated, 0 = no growth, -100 = all killed)
HCT-15 colon = settings: 10 µM
HT29 colon = settings: 10 µM
SNB-75 CNS = settings: 10 µM
SNB-19 CNS = settings: 10 µM
U251 CNS = settings: 10 µM
PC-3 prostate = settings: 10 µM
SK-MEL-5 melanoma = settings: 10 µM
UACC-62 melanoma = settings: 10 µM unless noted
SK-MEL-28 melanoma = settings: 10 µM
LOX IMVI melanoma = settings: 10 µM

Measured: growth

CC(C)OC(C(=O)O)c1ccccc1 (stereo not drawn)
inactive: HCT-15 colon 97.8% | HT29 colon 109% | SNB-75 CNS 78.2% | SNB-19 CNS 99.5% | U251 CNS 111% | PC-3 prostate 82.9% | SK-MEL-5 melanoma 105% | UACC-62 melanoma 97.1% | SK-MEL-28 melanoma 102%

O=C(CCNNC(=O)c1ccncc1)NCc1ccccc1
inactive: HCT-15 colon 81.8% | HT29 colon 105% | SNB-75 CNS 89.4% | SNB-19 CNS 98.1% | U251 CNS 85.4% | PC-3 prostate 87.4% | SK-MEL-5 melanoma 89% | UACC-62 melanoma 88% | SK-MEL-28 melanoma 103%

O=c1[nH]nc(SC2CCCCC2)c(=O)[nH]1
inactive: HCT-15 colon 106% | HT29 colon 97.1% | SNB-75 CNS 82.3% | SNB-19 CNS 103% | U251 CNS 103% | PC-3 prostate 90.6% | SK-MEL-5 melanoma 112% | UACC-62 melanoma 113% | SK-MEL-28 melanoma 94.8%

CCCCCCCCOC(=O)c1ccccn1
inactive: HCT-15 colon 97.3% | HT29 colon 96.2% | SNB-75 CNS 84.4% | SNB-19 CNS 105% | U251 CNS 110% | PC-3 prostate 97.4% | SK-MEL-5 melanoma 104% | UACC-62 melanoma 99.4% | SK-MEL-28 melanoma 107%

CCCC[P+](c1ccccc1)(c1ccccc1)c1ccccc1
inactive: HCT-15 colon 99.5% | HT29 colon 40.9% | SNB-75 CNS 53.5% | SNB-19 CNS 55.3% | U251 CNS 30.1% | PC-3 prostate 26.8% | SK-MEL-5 melanoma 16.1% | UACC-62 melanoma 44.3% | SK-MEL-28 melanoma 69.1%

CC(C)(C)c1cc(O)c(C(C)(C)C)cc1O
inactive: HCT-15 colon 97.9% | HT29 colon 98.3% | SNB-75 CNS 92.7% | SNB-19 CNS 49.2% | U251 CNS 75.2% | PC-3 prostate 76.3% | SK-MEL-5 melanoma 67.8% | LOX IMVI melanoma 98.1% | SK-MEL-28 melanoma 94.4%

O=[N+]([O-])c1cccc2nsnc12
inactive: HCT-15 colon 103% | HT29 colon 105% | SNB-75 CNS 96.7% | SNB-19 CNS 98.4% | U251 CNS 104% | PC-3 prostate 97.3% | UACC-62 melanoma 105% | LOX IMVI melanoma 99.7% | SK-MEL-28 melanoma 114%

S=c1[nH]ccn1-c1ccccc1Cl
inactive: HCT-15 colon 107% | HT29 colon 104% | SNB-75 CNS 95.4% | SNB-19 CNS 102% | U251 CNS 99.2% | PC-3 prostate 95.2% | SK-MEL-5 melanoma 112% | UACC-62 melanoma 107% | SK-MEL-28 melanoma 101%

CCNc1nc2c(cnn2C)c(=O)[nH]1
inactive: HCT-15 colon 122% | HT29 colon 96.2% | SNB-75 CNS 88.6% | SNB-19 CNS 109% | U251 CNS 97.8% | PC-3 prostate 99% | UACC-62 melanoma 107% | LOX IMVI melanoma 95% | SK-MEL-28 melanoma 118%

CCC/C=C(\C)C(C)(C#N)C(=O)OCC (stereo not drawn)
inactive: HCT-15 colon 113% | HT29 colon 109% | SNB-75 CNS 87.8% | SNB-19 CNS 102% | U251 CNS 102% | PC-3 prostate 101% | UACC-62 melanoma 102% | LOX IMVI melanoma 99.9% | SK-MEL-28 melanoma 109%

CC1(C)N=C(N)N=C(N)N1c1ccc(Cl)cc1
inactive: HCT-15 colon 73.6% | HT29 colon 29.8% | SNB-75 CNS 75.8% | SNB-19 CNS 58% | U251 CNS 31.5% | PC-3 prostate 33.1% | SK-MEL-5 melanoma 31.7% | UACC-62 melanoma 41.4% | SK-MEL-28 melanoma 90.4%

Cc1ccc(C(=O)c2ccccc2)c(C)c1
inactive: HCT-15 colon 105% | HT29 colon 101% | SNB-75 CNS 84.4% | SNB-19 CNS 111% | U251 CNS 110% | PC-3 prostate 98.3% | SK-MEL-5 melanoma 107% | UACC-62 melanoma 102% | SK-MEL-28 melanoma 109%

Oc1ccc2c(c1)OCC1(O)Cc3cc(O)c(O)cc3C21 (stereo not drawn)
inactive: HCT-15 colon 80.6% | HT29 colon 92.4% | SNB-75 CNS 22.8% | SNB-19 CNS 117% | U251 CNS 90.7% | PC-3 prostate 69.5% | UACC-62 melanoma 91.5%

CCOC(=O)/C(C#N)=C/c1cccc(C)c1
inactive: HCT-15 colon 108% | HT29 colon 99% | SNB-75 CNS 80.8% | SNB-19 CNS 94.8% | U251 CNS 98.2% | SK-MEL-5 melanoma 101% | UACC-62 melanoma 92% | LOX IMVI melanoma 94.8%

CC(C)(N)COS(=O)(=O)O
inactive: HCT-15 colon 103% | HT29 colon 113% | SNB-75 CNS 91.5% | SNB-19 CNS 93% | U251 CNS 103% | SK-MEL-5 melanoma 102% | UACC-62 melanoma 102% | LOX IMVI melanoma 113% | SK-MEL-28 melanoma 96.3%

CSC(=N\N=C\c1ccc(N(C)C)cc1)/N=C/N(C)C
inactive: HCT-15 colon 96.1% | HT29 colon 113% | SNB-75 CNS 102% | SNB-19 CNS 100% | PC-3 prostate 106% | SK-MEL-5 melanoma 101% | UACC-62 melanoma 112%

C#Cc1cccc(NC(=O)c2ccc(Cl)cc2Cl)c1
inactive: HCT-15 colon 87.6% | HT29 colon 100% | SNB-75 CNS 106% | SNB-19 CNS 97.3% | U251 CNS 91.3% | SK-MEL-5 melanoma 91.1% | UACC-62 melanoma 87.9% | LOX IMVI melanoma 98.5% | SK-MEL-28 melanoma 102%
